Drawing on PubChem BioAssay (NCI), this text covers growth for 14 compounds.

The structures appear in SMILES notation. Compounds without any hit were thinned out: in the full panel of roughly 83,000, 20% have a hit.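 Negative percent growth values reflect cell death: -40 means 40% of the cells present at the start died, and -100 means all died.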 Values without a mark were called inactive. Calls of active or inactive are those of the source. How the source made its calls: active means growth percent below 10; inactive means the rest.

Test systems include HCT-15 colon; HT29 colon; SNB-75 CNS; SNB-19 CNS; U251 CNS; PC-3 prostate; SK-MEL-5 melanoma; UACC-62 melanoma; LOX IMVI melanoma; SK-MEL-28 melanoma.
Holding throughout (test): NCI-60 one-dose screen, 48 h (100 = growth as untreated, 0 = no growth, -100 = all killed)
What all share (conditions): 10 µM unless noted

With `COc1ccc(-c2ccc(NC(=O)Nc3cccc(C(F)(F)F)c3)c(C)n2)cc1`, the growth is 40.9% with HCT-15 colon; 47.7% in the experiment with HT29 colon; 77.6% in the experiment on SNB-75 CNS; 67.8% with SNB-19 CNS; 50.2% in the experiment on U251 CNS; 24.4% with PC-3 prostate. Also, the growth in the experiment with SK-MEL-5 melanoma is 41.6%; with UACC-62 melanoma, 63.9%; with LOX IMVI melanoma it was 47.7%; with SK-MEL-28 melanoma, 69.3%.
On to `Cc1nc(-c2ccc(Cl)cc2)ccc1NC(=O)Nc1cccc(C(F)(F)F)c1`, for which the growth was 82.1% with HCT-15 colon; 75.7% with HT29 colon; 92.8% with SNB-75 CNS; 108% in the experiment with SNB-19 CNS; 76.7% in the experiment with U251 CNS; 80.5% in the experiment on PC-3 prostate. The growth is 95.3% with SK-MEL-5 melanoma, 95.6% with UACC-62 melanoma, 92.9% in the experiment on LOX IMVI melanoma and 110% in the experiment with SK-MEL-28 melanoma.
As to `CCOc1ccc(-n2c(-c3cc(OC)c(OC)c(OC)c3)nnc2-c2ccc(OC)cc2N)cc1`, the growth with HCT-15 colon is 64.9%; in the experiment on HT29 colon, 52.7%; with SNB-75 CNS, 76.3%; with SNB-19 CNS, 75.5%; in the experiment on U251 CNS, 65.6%; with PC-3 prostate it was 63.3%. Besides, the growth in the experiment on SK-MEL-5 melanoma is 66%; in the experiment on UACC-62 melanoma it was 66.7%; in the experiment with LOX IMVI melanoma, 80.3%; in the experiment on SK-MEL-28 melanoma it was 80.2%.
As for `CC1(C)N=C(N)N=C(N)N1c1ccc(F)c(C(F)(F)F)c1`, the growth in the experiment on HCT-15 colon is 45.8%; with HT29 colon it was 19.3%; with SNB-75 CNS, 59%; in the experiment on SNB-19 CNS it was 44%; in the experiment with U251 CNS it was 47.2%; in the experiment on PC-3 prostate it was 34.3%. The growth in the experiment on SK-MEL-5 melanoma is 22.8%; in the experiment with UACC-62 melanoma, 24.3%; in the experiment on LOX IMVI melanoma it was 21.4%; in the experiment on SK-MEL-28 melanoma, 97.8%.
For the compound `CCN(CC)CCNc1ccc([N+](=O)[O-])c2sc3cc(Cl)ccc3c(=O)c12`, the growth with HCT-15 colon is 48.5%; in the experiment on HT29 colon, 34.7%; in the experiment on SNB-75 CNS, 1.48% (active); in the experiment on SNB-19 CNS, 42.2%; in the experiment with U251 CNS it was 40.4%; in the experiment with PC-3 prostate it was 48.5%. For the same compound, the growth with SK-MEL-5 melanoma is 61.7%; in the experiment on UACC-62 melanoma, 30.9%; in the experiment on LOX IMVI melanoma, 19.1%; in the experiment on SK-MEL-28 melanoma it was -47.5% (active).
Take `CS(=O)(=O)OCC(COS(C)(=O)=O)C(c1ccccc1)c1ccccc1`: the growth with HCT-15 colon was 108%; in the experiment with HT29 colon it was 100%; with SNB-75 CNS it was 96.2%; with SNB-19 CNS, 105%; with U251 CNS, 107%; with PC-3 prostate, 97.2%. Besides, the growth is 107% in the experiment with SK-MEL-5 melanoma, 90.3% with UACC-62 melanoma, 99.7% in the experiment on LOX IMVI melanoma and 114% in the experiment with SK-MEL-28 melanoma.
As to `CC(=O)n1cc(/C=C2\N=C(c3ccc(Cl)cc3)N(c3ccc(S(=O)(=O)Nc4nccs4)cc3)C2=O)c2ccccc21`, the growth in the experiment with HCT-15 colon was 95%; with HT29 colon it was 103%; in the experiment with SNB-75 CNS, 92.2%; with SNB-19 CNS it was 67.7%; in the experiment with U251 CNS, 56.2%; in the experiment on PC-3 prostate, 72.6%. The growth with SK-MEL-5 melanoma was 80.1%; in the experiment with UACC-62 melanoma, 84.1%; in the experiment with LOX IMVI melanoma it was 93.2%; in the experiment on SK-MEL-28 melanoma, 82.2%.
Regarding `CNCCCOc1c(Br)cc(CCNC(=O)/C(Cc2ccc(OC)c(Br)c2)=N/O)cc1Br`, the growth with HCT-15 colon was 22.9%; with HT29 colon, 5.72% (active); in the experiment with SNB-75 CNS, 50.6%; with SNB-19 CNS it was 50.3%; in the experiment on U251 CNS, 27.5%; with PC-3 prostate, 34.5%. Besides, the growth in the experiment on SK-MEL-5 melanoma was 38.9%; in the experiment with UACC-62 melanoma, 9.73% (active); with LOX IMVI melanoma, -35.4% (active); with SK-MEL-28 melanoma, -21.7% (active).
For `O=C(Nc1cccc(-n2ccc3c(NC(=O)c4ccccc4)nccc32)c1)c1cccc(C(F)(F)F)c1`, the growth with HCT-15 colon was 9.77% (active); in the experiment with HT29 colon it was -13.2% (active); in the experiment with SNB-75 CNS, 44.6%; with SNB-19 CNS it was 28.5%; with U251 CNS, 7.1% (active); in the experiment on PC-3 prostate, 33.2%. Also, the growth with SK-MEL-5 melanoma is -45.4% (active); in the experiment with UACC-62 melanoma it was 29.6%; in the experiment on LOX IMVI melanoma it was 8.39% (active); with SK-MEL-28 melanoma, 40.9%.
Consider `O=[N+]([O-])c1ccc(NS(=O)(=O)c2cc(Cl)ccc2Cl)c2ccccc12`, for which the growth with HCT-15 colon was 54.2%; in the experiment on HT29 colon, 59.4%; in the experiment on SNB-75 CNS, 60.6%; in the experiment on SNB-19 CNS, 60.1%; with U251 CNS it was 67.1%; in the experiment with PC-3 prostate it was 54.7%. Besides, the growth in the experiment with SK-MEL-5 melanoma is 14%; in the experiment on UACC-62 melanoma it was 17.1%; with LOX IMVI melanoma, 56.4%; in the experiment on SK-MEL-28 melanoma, 35.4%.
As to `C=CC(=O)Nc1cccc(Nc2nc(Nc3ccc(OCCOC(F)F)cc3)ncc2F)c1`, the growth in the experiment on HCT-15 colon is 22.4%; in the experiment with HT29 colon, 33.8%; with SNB-75 CNS, 4.93% (active); with SNB-19 CNS it was 55.7%; with U251 CNS it was 30.1%; in the experiment on PC-3 prostate, 40.7%. The growth with SK-MEL-5 melanoma is 79.6%; in the experiment with UACC-62 melanoma it was 24.1%; in the experiment on LOX IMVI melanoma, 18%; in the experiment on SK-MEL-28 melanoma, 68%.
In the case of `CCCCCn1ncc(-c2c(O)c(O)cc3c(O)c(-c4c(C)cc5c(-c6cnn(CCCCC)n6)c(O)c(O)cc5c4O)c(C)cc23)n1`, the growth with HCT-15 colon is 14%; in the experiment on HT29 colon, -20.9% (active); in the experiment with SNB-75 CNS, 34.2%; in the experiment on SNB-19 CNS, 22%; in the experiment with U251 CNS, -33.3% (active); in the experiment on PC-3 prostate, -25.3% (active). Besides, the growth in the experiment with SK-MEL-5 melanoma was -49.2% (active); in the experiment on UACC-62 melanoma, -11.8% (active); with LOX IMVI melanoma it was -40.7% (active); in the experiment on SK-MEL-28 melanoma, 25.9%.
Turning to `C=C1C(=O)O[C@H]2[C@H]1CC/C(COC(=O)c1ccccc1)=C\CC[C@@]1(C)O[C@@H]21`, the growth with HCT-15 colon was -66.1% (active); in the experiment on HT29 colon it was -62.7% (active); in the experiment on SNB-75 CNS, 68.8%; in the experiment on SNB-19 CNS, 33.1%; in the experiment with U251 CNS it was 26.8%; in the experiment on PC-3 prostate it was 35%. The growth in the experiment on SK-MEL-5 melanoma was 12%; in the experiment on UACC-62 melanoma, -66.9% (active); with LOX IMVI melanoma, -88.6% (active); in the experiment with SK-MEL-28 melanoma, -33.9% (active).
For `O=c1[nH]ccc2nc(N3CCC(O)CC3)nc(Nc3cccc(C(F)(F)F)c3)c12`, the growth in the experiment on HCT-15 colon is 49.9%; in the experiment with HT29 colon, 71.6%; in the experiment on SNB-75 CNS it was 87.1%; in the experiment with SNB-19 CNS it was 98.9%; in the experiment on U251 CNS it was 55.2%; in the experiment with PC-3 prostate it was 30.6%. For the same compound, the growth in the experiment on SK-MEL-5 melanoma was -55.9% (active); in the experiment with UACC-62 melanoma it was 32%; with LOX IMVI melanoma, 56.2%; with SK-MEL-28 melanoma, 76.1%.
